Out of some 360,000 compounds screened, about 1,800 (0.5%) were called active. The list comes from a sample in which actives are over-represented; it also holds similar structures and randomly drawn compounds. Values without a mark were called inactive.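 How the source made its calls: active means interference check ratio from 0.5 to 1.5 plus GFP to RFP signal ratio inhibition reaching or exceeding a fixed threshold (cut at about 30% in these data, passing the limit was not always enough); inactive means the rest.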
Test: suppressors of acrylamide-induced Pgst-4::GFP reporter in worms, primary screen, SKN-1 inhibitor project, whole organism, uHTS, GFP/RFP fluorescence ratio, strain VP596 (AID 624304)
Conditions: C. elegans VP596 Pgst-4::GFP/RFP ratio, 24 h, at 21.8 µM, stronger effect = higher value

Row | Compound | inhibition
1 | COc1ccc(-c2nc(CS(=O)CC(=O)NCc3ccccn3)c(C)o2)cc1 (stereo not given) | 37.6% (active)
2 | Cc1cccc(C(=O)Nc2ccc(C(=O)/C=C/c3cccs3)cc2)c1 | 46.6% (active)
3 | COc1cccc(NC(=O)CSc2nnc(C3CCCCC3)n2N)c1 | -8.2%
4 | COCCN1C(=O)N(c2ccc(Cl)cc2)C(=O)C1CC(=O)Nc1cc(OC)cc(OC)c1 (stereo not given) | 17%
5 | Oc1ccc(N=Nc2nccs2)c(O)c1 | 40.3% (active)
6 | Cc1nc2ccccn2c1C(=O)NN=C1CCN(C)CC1 | 8.18%
7 | CCCn1c(N)c(C(=O)CSc2nnc3n2CCCCC3)c(=O)[nH]c1=O | 9.24%
8 | CC(Oc1ccc(Cl)cc1)C(=O)Nc1ncccn1 (stereo not given) | 11.8%
9 | CCOC(=O)C1=C(C)Nc2sc(C(=O)c3ccc(Br)cc3)c(N)c2C1c1ccc(C(=O)OC)cc1 (stereo not given) | 37.2% (active)
10 | Cn1c(=NC(=O)c2ccco2)sc2cccc(F)c21 | 7.91%
11 | Fc1ccc(-c2csc(-c3ccc(C4SCCS4)cc3)n2)cc1F | -2.79%
12 | CCCCCCCC(=O)OC(CN1CCCCCC1)CN1CCCC1=O (stereo not given) | 0.0276%
13 | CC(C)C(=O)Nc1c(C(=O)c2ccc(F)cc2)oc2ccccc12 | 19.7%
14 | Cc1ccoc1C(=O)Nc1cccc(Oc2ccccc2)c1 | -23.9%
15 | COc1cccc(NC(=O)C(C)Oc2ccccc2)c1 (stereo not given) | 51.2% (active)
16 | Fc1ccc(N2N=C(c3cccs3)CC2c2ccco2)c(F)c1 (stereo not given) | 12.6%
17 | C=CCn1c(CC(=O)Nc2cccc(OC)c2)nnc1SCC(=O)NC1CCCCC1 | 37.9% (active)
18 | Cc1ccc2cc(CCNC(=O)c3c(-c4ccccc4Cl)noc3C)c(=O)[nH]c2c1 | 11.2%
19 | CCC1CCCCN1C(=O)CSc1nc2c(c(=O)n(C)c(=O)n2C)n1C (stereo not given) | 10.5%
20 | COC(=O)CCCC1=CC2=CC(=O)C(C)(OC(=O)c3cccs3)C(=O)C2=CN1CC(C)C (stereo not given) | 41% (active)
21 | CCCC(NCC(=O)Nc1ccccc1C(=O)NC1CC1)c1ccccc1 (stereo not given) | 11.1%
22 | CCn1c(SCc2cc(=O)n3ccsc3n2)nc2ccccc21 | 13.5%
23 | COc1cccc(CNc2nc(NCc3cccs3)nc3ccsc23)c1 | 6.96%
24 | COCCN(C(=S)Nc1cccc(Cl)c1C)C(C)c1ccco1 (stereo not given) | 2.25%

Row | Compound | inhibition
25 | CCOC(=O)C1CN(S(=O)(=O)c2ccc(F)cc2)C1 | -3.48%
26 | CCCCN1CC(C)(C)[C@H](CC(=O)Nc2ccc(Br)cc2)C1=O | 13%
27 | C=CC[C@@H](CC(=O)NCCO)C(=O)N[C@H](C)COC(=O)[C@@H](CC=C)CC(=O)OC(C)(C)C | 4%
28 | COc1ccnc2c1c(=O)n(Cc1cccc(F)c1)c(=O)n2C | 13.9%
29 | CCn1nccc1C(=O)Nc1ccc(S(=O)(=O)NC23CC4CC(CC(C4)C2)C3)cc1 | 5.56%
30 | CCN(CC)S(=O)(=O)c1ccc(N(C)Cc2ccc(C(F)(F)F)cc2)nc1 | 3.82%
31 | COCCn1cnnc1SCC(=O)Nc1cccc(S(=O)(=O)N2CCCCC2)c1 | 47% (active)
32 | Cc1ccc(-c2nc(CS(=O)CC(=O)NC3CCCC3)c(C)o2)cc1 (stereo not given) | 5.39%
33 | COc1ccccc1-c1nnc(-c2ccc(F)cc2)o1 | 45% (active)
34 | O=C(CSc1nnc(-c2ccco2)o1)NCC(=O)c1ccccc1 | -0.628%
35 | O=C(Oc1ccc(-c2nc(-c3ccccn3)no2)cc1)c1ccccc1 | 26.9%
36 | CCc1nc2c(OCc3ccc(C(=O)OC)cc3)cccn2c1N(C)C(=O)C(C)C | 7.01%
37 | C/C(=N\NC(=O)OC(C)(C)C)c1ccc[nH]1 | 10.7%
38 | CN1CCN(C(CNS(=O)(=O)c2cccs2)c2cccnc2)CC1 (stereo not given) | -8.82%
39 | CCOC(=O)C1CCN(C(=O)C2CCN(S(=O)(=O)CC)CC2)CC1 | 6.26%
40 | CN1CCN(C(=O)c2ccc(NC(=O)c3ccc(Br)o3)cc2)CC1 | -9.6%
41 | Cc1ccc(F)cc1NC(=O)CSCc1c(C)noc1C | -5.42%
42 | Cc1nc2nc(CSc3nc4ccccc4s3)cc(=O)n2[nH]1 | 31.9% (active)
43 | C=CCC1(C#N)C(=S)NC(C)=C(C(=O)OCC)C1c1ccccc1 (stereo not given) | 20.2%
44 | Nc1nc(NCCCN2CCOCC2)nc(Nc2ccccc2)c1[N+](=O)[O-] | 5.52%
45 | C=CCNc1nc(Nc2ccc(Cl)cc2)nc(OC)n1 | 13.7%
46 | CCCN(CCC)c1ccc(C(O)c2nnc(-c3ccccc3)o2)cc1 (stereo not given) | 5.96%
47 | CCN(CC)S(=O)(=O)c1ccc(N(C)CCc2ccc(OC)c(OC)c2)nc1 | 43% (active)
48 | O=C(C1CCCO1)N1CCN(C(=O)C23CC4CC(CC(C4)C2)C3)CC1 (stereo not given) | 24.4%

Row | Compound | inhibition
49 | COc1ccc2c(c1)c1ncn(Cc3ccccn3)c(=O)c1n2C | -9.72%
50 | O=C(NCCC1=CCCCC1)c1ccc(Cl)c([N+](=O)[O-])c1 | 7.85%
51 | CN1CCN(S(=O)(=O)c2ccc(NC(=O)c3ccco3)cc2)CC1 | 13.7%
52 | C[C@H]1CN(c2ccc(Br)cc2)C(=O)[C@@H]1CC(=O)Nc1ccc(Br)cc1 | -1.36%
53 | O=C(NC(=S)Nc1ccc(S(=O)(=O)Nc2ncccn2)cc1)c1cccc(Br)c1 | -6.45%
54 | COCCN(C(=O)COC(=O)Cc1cccc(OC)c1)c1c(N)n(Cc2ccccc2)c(=O)[nH]c1=O | 5.12%
55 | Nc1cc(C(F)(F)F)ccc1N1CCOCC1 | 2.47%
56 | CC(=O)N(CN1C(=O)C2CC=CCC2C1=O)c1cccc(Cl)c1 (stereo not given) | 36.1% (active)
57 | O=C(Nc1ccc(-n2cccn2)cc1)C1CCN(Cc2ccsc2)CC1 | -1.22%
58 | CC1(C)NC(=O)N(CCCCSc2ccc(Cl)cc2)C1=O | 4.13%
59 | N#Cc1ccc(OCC(=O)Nc2nc(-c3ccccn3)cs2)cc1 | 0.752%
60 | Clc1ccc(Nc2nc(-c3cccs3)cs2)nc1 | 84.2% (active)
61 | Clc1ccc(-c2cc(-c3ccccn3)on2)c(Cl)c1 | 65.8% (active)
62 | CCC(C)NC(=O)c1ccccc1NC(=O)c1ccccc1N(C)S(C)(=O)=O (stereo not given) | -2.01%
63 | O=C(NC1CCCCCCC1)c1cccs1 | 22.3%
64 | CN1CN(C)c2ccc([N+](=O)[O-])c3cccc1c23 | 38.8% (active)
65 | CCCCOc1ccc(N(CC(=O)NC(C)C)C(=O)CCC(=O)Nc2ccccn2)cc1 | -1.05%
66 | CN(Cc1nc2ccccc2c(=O)[nH]1)Cc1cc(=O)oc2ccc3ccccc3c12 | 14.1%
67 | COC(=O)c1ccc2nc(-c3cccc(Br)c3)c(Cc3ccccc3C(F)(F)F)n2c1 | -9.35%
68 | CN(Cc1ccccc1)C(=O)COC(=O)c1ccccc1Nc1ccccc1 | -4.32%
69 | COc1ccc(C(=O)N/N=C(\C)CC(=O)Nc2ccc(Cl)cn2)cc1 | 3.73%
70 | CS(=O)(=O)N(CC(O)Cn1c2ccccc2c2ccccc21)c1cccc2ccccc12 (stereo not given) | 5.96%
71 | CC1CCN(C(=O)Cn2nnnc2CN2CCOCC2)CC1 | -17.8%
72 | Fc1ccc(COc2cccc(-c3n[nH]c(=S)o3)c2)cc1 | -1.11%

Row | Compound | inhibition
73 | N#Cc1c(C(F)(F)F)cc(-c2ccccc2)nc1SCC(=O)N1CCOCC1 | 2.8%
74 | C=CCC1(C(=O)N(C)Cc2ccccc2)CCN(C(=O)OC(C)(C)C)CC1 | 4.4%
75 | O=[N+]([O-])c1cc([N+](=O)[O-])c(Oc2cc(F)cc(F)c2F)cc1NN1CCCCC1 | 15.8%
76 | COc1ccc2oc(N)nc2c1 | 3.43%
77 | Cc1cc(NC(=O)CSc2ncc(C(F)(F)F)cc2Cl)no1 | -6.53%
78 | N#Cc1nc(-c2cccc3ccccc23)oc1N | 16.8%
79 | CC1CN(c2nc(Nc3ccccc3)nc(N)c2[N+](=O)[O-])CC(C)O1 (stereo not given) | 38% (active)
80 | COc1ccc2nc(N3CCN(C(=O)c4ccc([N+](=O)[O-])o4)CC3)sc2c1 | 2.32%
81 | COc1ccc(CNC(=O)c2ccc(Br)s2)cc1OC | -0.0485%
82 | Cc1ccc(NC(=O)NC(=O)CSc2nnc(-c3ccc(OC(F)F)cc3)n2N)c(C)c1 | 1.8%
83 | COc1cccc(CNC(=O)COc2cc(O)c3c(c2)OC(C)(C)CC3=O)c1 | 8.05%
84 | NC1=CC(=O)C(=O)c2cccnc21 | 18.3%
85 | CCS(=O)(=O)c1ccc2oc(SCC(=O)N3c4ccccc4CC3C)nc2c1 (stereo not given) | -0.339%
86 | O=C(CCCN1C(=O)/C(=C/c2cccs2)SC1=S)Nc1ccc(O)cc1 | 38.3% (active)
87 | COc1ccccc1N1CCN(CC(=O)Nc2ccnn2C2CCCC2)CC1 | -9.67%
88 | COc1ccc(S(=O)(=O)NCc2cccnc2)cc1NC(=O)c1ccc(C)cc1 | 22.1%
89 | CC(=O)c1ccccc1OCc1ccc(C(=O)c2ccccc2)cc1 | 12.8%
90 | O=C(Nc1ccc(-c2nnc(-c3ccccc3)o2)cc1)c1ccc(Br)o1 | 34.6% (active)
91 | N/C(=N\OC(=O)Nc1ccccc1)c1ccno1 | 11.3%
92 | CC1(C)Cc2ccccc2-c2nnc(-c3cccc(O)c3)n21 | 27.7%
93 | Cn1nnc2cc(C(=O)NCCC3=CCCCC3)ccc21 | 35.4% (active)
94 | COc1ccc(N2CCN(C(=O)CCNC(=O)c3ccc(Br)cc3)CC2)cc1 | 4.57%
95 | Cc1cccc(CN2CCN(Cc3cnn(-c4ccccc4F)c3)CC2CCO)n1 (stereo not given) | -14.6%

From PubChem BioAssay AID624304 (Sanford-Burnham Center for Chemical Genomics, 2012)
